# Residue numbers refer to the chain shown, from its start.
# Tests used:
# Assay in all cases: PBM; 200 nM protein, PBS
# Details in all cases: dsDNA, one strand shown
# [1] = biological target: HOXB4 (Homo sapiens, UniProt P17483 148-234)
# [2] = biological target: HOXB4 (Homo sapiens, UniProt P17483 148-234, V174I)
# [3] = biological target: PROP1 (Homo sapiens, UniProt O75360 56-141)
# [4] = biological target: PROP1 (Homo sapiens, UniProt O75360 56-141, R99H)
# [5] = biological target: PROP1 (Homo sapiens, UniProt O75360 56-141, F88S)
# Sequence of PROP1 (Homo sapiens, UniProt O75360 56-141, F88S) (O75360 56-141 F88S): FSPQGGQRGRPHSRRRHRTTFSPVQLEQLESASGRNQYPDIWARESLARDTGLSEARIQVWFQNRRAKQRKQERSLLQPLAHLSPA
# [6] = biological target: SHOX (Homo sapiens, UniProt O15266 103-189)
# Sequence of SHOX (Homo sapiens, UniProt O15266 103-189) (O15266 103-189): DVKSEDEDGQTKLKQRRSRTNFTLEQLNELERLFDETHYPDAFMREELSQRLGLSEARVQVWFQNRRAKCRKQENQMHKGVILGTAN
# [7] = biological target: CRX (Homo sapiens, UniProt O43186 26-111, R41L)
# Sequence of CRX (Homo sapiens, UniProt O43186 26-111, R41L) (O43186 26-111 R41L): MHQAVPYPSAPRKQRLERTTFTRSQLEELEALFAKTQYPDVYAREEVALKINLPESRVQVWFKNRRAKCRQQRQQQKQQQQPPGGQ
# [8] = biological target: HOXD13 (Homo sapiens, UniProt P35453 263-343, T313R)
# Sequence of HOXD13 (P35453 263-343 T313R): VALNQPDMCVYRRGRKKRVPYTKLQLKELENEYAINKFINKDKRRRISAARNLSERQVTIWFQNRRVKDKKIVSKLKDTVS
# [9] = biological target: CRX (Homo sapiens, UniProt O43186 26-111)
# Sequence of CRX (Homo sapiens, UniProt O43186 26-111) (O43186 26-111): as the sequence (O43186 26-111 R41L) above, with L16R counted along it
# [10] = biological target: CRX (Homo sapiens, UniProt O43186 26-111, E42D)
# Sequence of CRX (Homo sapiens, UniProt O43186 26-111, E42D) (O43186 26-111 E42D): as the sequence (O43186 26-111 R41L) above, with L16R, E17D counted along it
# [11] = biological target: PITX2 (Homo sapiens, UniProt Q99697 72-157)
# [12] = biological target: HOXA4 (Homo sapiens, UniProt Q00056 201-287, W262R)
# Sequence of HOXA4 (Homo sapiens, UniProt Q00056 201-287, W262R) (Q00056 201-287 W262R): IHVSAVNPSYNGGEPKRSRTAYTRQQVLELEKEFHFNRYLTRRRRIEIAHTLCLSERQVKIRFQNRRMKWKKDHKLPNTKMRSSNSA
# [13] = biological target: HOXA4 (Homo sapiens, UniProt Q00056 201-287, R217L)
# Sequence of HOXA4 (Homo sapiens, UniProt Q00056 201-287, R217L) (Q00056 201-287 R217L): as the sequence (Q00056 201-287 W262R) above, with R17L, R62W counted along it
# [14] = biological target: SHOX (Homo sapiens, UniProt O15266 103-189, R173C)
# Sequence of SHOX (Homo sapiens, UniProt O15266 103-189, R173C) (O15266 103-189 R173C): as the sequence (O15266 103-189) above, with R71C counted along it
# [15] = biological target: HOXA4 (Homo sapiens, UniProt Q00056 201-287)
# Sequence of HOXA4 (Homo sapiens, UniProt Q00056 201-287) (Q00056 201-287): as the sequence (Q00056 201-287 W262R) above, with R62W counted along it
# [16] = biological target: HOXA4 (Homo sapiens, UniProt Q00056 201-287, W262F)
# Sequence of HOXA4 (Homo sapiens, UniProt Q00056 201-287, W262F) (Q00056 201-287 W262F): as the sequence (Q00056 201-287 W262R) above, with R62F counted along it
# [17] = biological target: T1, VENTX (Homo sapiens, UniProt O95231 78-163, R121Q)
# T1 sequence: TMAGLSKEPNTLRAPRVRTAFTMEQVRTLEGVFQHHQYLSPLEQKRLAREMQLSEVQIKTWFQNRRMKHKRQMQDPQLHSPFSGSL
# [18] = biological target: T2, VENTX (Homo sapiens, UniProt O95231 78-163)
# T2 sequence: T1 sequence with Q44R
# [19] = biological target: T3, PAX4 (Homo sapiens, UniProt O43316 9-242, R200K)
# T3 sequence: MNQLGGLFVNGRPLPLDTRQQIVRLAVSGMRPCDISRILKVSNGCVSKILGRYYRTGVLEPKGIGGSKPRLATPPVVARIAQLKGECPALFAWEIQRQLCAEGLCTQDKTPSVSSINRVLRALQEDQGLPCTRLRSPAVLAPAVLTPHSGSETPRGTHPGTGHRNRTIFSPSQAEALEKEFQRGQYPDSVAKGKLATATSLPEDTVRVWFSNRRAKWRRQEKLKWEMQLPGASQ
# [20] = biological target: T4, VENTX (Homo sapiens, UniProt O95231 78-163, Y115F)
# T4 sequence: T1 sequence with Y38F, Q44R
# [21] = biological target: T5, PAX4 (Homo sapiens, UniProt O43316 9-242)
# T5 sequence: T3 sequence with K192R
# [22] = biological target: T6, PAX4 (Homo sapiens, UniProt O43316 9-242, R200Q)
# T6 sequence: T3 sequence with K192Q
# [23] = biological target: T7, PAX4 (Homo sapiens, UniProt O43316 9-242, F177V)
# T7 sequence: T3 sequence with F169V, K192R
# [24] = biological target: T8, PAX4 (Homo sapiens, UniProt O43316 9-242, F177Y)
# T8 sequence: T3 sequence with F169Y, K192R
# [25] = biological target: T9, PAX4 (Homo sapiens, UniProt O43316 9-242, R227W)
# T9 sequence: T3 sequence with K192R, R219W
# Sequence of PROP1 (Homo sapiens, UniProt O75360 56-141, R99H) (O75360 56-141 R99H): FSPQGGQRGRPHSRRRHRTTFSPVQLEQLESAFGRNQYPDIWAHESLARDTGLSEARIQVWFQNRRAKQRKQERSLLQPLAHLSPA
# Sequence of PROP1 (Homo sapiens, UniProt O75360 56-141) (O75360 56-141): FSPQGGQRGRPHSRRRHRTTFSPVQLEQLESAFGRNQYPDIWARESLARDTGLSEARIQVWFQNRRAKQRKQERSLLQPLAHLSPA
# Sequence of HOXB4 (Homo sapiens, UniProt P17483 148-234) (P17483 148-234): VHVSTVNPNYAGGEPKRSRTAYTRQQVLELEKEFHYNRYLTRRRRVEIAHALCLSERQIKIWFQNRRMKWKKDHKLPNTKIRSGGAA
# Sequence of HOXB4 (Homo sapiens, UniProt P17483 148-234, V174I) (P17483 148-234 V174I): as the sequence (P17483 148-234) above, with V27I counted along it
sequence,measurement,setting,value
CAGTGTGC,binding signal,[1],"7.61 upbm affinity estimate (log intensity, higher = more binding, comparable within an allelic series)"
same,binding signal,[2],"7.69 upbm affinity estimate (log intensity, higher = more binding, comparable within an allelic series)"
same,binding signal,[3],"6.79 upbm affinity estimate (log intensity, higher = more binding, comparable within an allelic series)"
same,binding signal,[4],"6.58 upbm affinity estimate (log intensity, higher = more binding, comparable within an allelic series)"
same,binding signal,[5],"6.78 upbm affinity estimate (log intensity, higher = more binding, comparable within an allelic series)"
GGATTCCC,binding signal,[1],"7.58 upbm affinity estimate (log intensity, higher = more binding, comparable within an allelic series)"
same,binding signal,[2],"7.52 upbm affinity estimate (log intensity, higher = more binding, comparable within an allelic series)"
same,binding signal,[3],"6.63 upbm affinity estimate (log intensity, higher = more binding, comparable within an allelic series)"
same,binding signal,[4],"6.7 upbm affinity estimate (log intensity, higher = more binding, comparable within an allelic series)"
same,binding signal,[5],"6.49 upbm affinity estimate (log intensity, higher = more binding, comparable within an allelic series)"
AAGCTCTC,binding signal,[1],"7.48 upbm affinity estimate (log intensity, higher = more binding, comparable within an allelic series)"
same,binding signal,[2],"7.53 upbm affinity estimate (log intensity, higher = more binding, comparable within an allelic series)"
same,binding signal,[3],"6.71 upbm affinity estimate (log intensity, higher = more binding, comparable within an allelic series)"
same,binding signal,[4],"6.64 upbm affinity estimate (log intensity, higher = more binding, comparable within an allelic series)"
same,binding signal,[5],"6.84 upbm affinity estimate (log intensity, higher = more binding, comparable within an allelic series)"
CTATCATC,binding signal,[6],"8.16 upbm affinity estimate (log intensity, higher = more binding, comparable within an allelic series)"
AGTAAACG,binding signal,[6],"8.05 upbm affinity estimate (log intensity, higher = more binding, comparable within an allelic series)"
GCTGATGA,binding signal,[6],"8.21 upbm affinity estimate (log intensity, higher = more binding, comparable within an allelic series)"
GAAAAGTA,binding signal,[6],"7.94 upbm affinity estimate (log intensity, higher = more binding, comparable within an allelic series)"
ATTGCTAC,binding signal,[6],"8.23 upbm affinity estimate (log intensity, higher = more binding, comparable within an allelic series)"
GATTGAGA,binding signal,[6],"8.1 upbm affinity estimate (log intensity, higher = more binding, comparable within an allelic series)"
CCCATTTA,binding signal,[6],"8.95 upbm affinity estimate (log intensity, higher = more binding, comparable within an allelic series)"
ATTATGCC,binding signal,[6],"9.49 upbm affinity estimate (log intensity, higher = more binding, comparable within an allelic series)"
CTTAAGCA,binding signal,[1],"10.1 upbm affinity estimate (log intensity, higher = more binding, comparable within an allelic series)"
same,binding signal,[2],"10.1 upbm affinity estimate (log intensity, higher = more binding, comparable within an allelic series)"
same,binding signal,[7],"10.3 upbm affinity estimate (log intensity, higher = more binding, comparable within an allelic series)"
AGCATTAG,binding signal,[1],"10.5 upbm affinity estimate (log intensity, higher = more binding, comparable within an allelic series)"
same,binding signal,[2],"10.7 upbm affinity estimate (log intensity, higher = more binding, comparable within an allelic series)"
same,binding signal,[7],"10.1 upbm affinity estimate (log intensity, higher = more binding, comparable within an allelic series)"
TCAAGTAA,binding signal,[6],"8.54 upbm affinity estimate (log intensity, higher = more binding, comparable within an allelic series)"
CTCAATAA,binding signal,[6],"9.16 upbm affinity estimate (log intensity, higher = more binding, comparable within an allelic series)"
CTTATAGA,binding signal,[6],"8.03 upbm affinity estimate (log intensity, higher = more binding, comparable within an allelic series)"
ATATAGAG,binding signal,[6],"8.28 upbm affinity estimate (log intensity, higher = more binding, comparable within an allelic series)"
AATATAAA,binding signal,[1],"10.6 upbm affinity estimate (log intensity, higher = more binding, comparable within an allelic series)"
same,binding signal,[2],"10.7 upbm affinity estimate (log intensity, higher = more binding, comparable within an allelic series)"
same,binding signal,[8],"10.7 upbm affinity estimate (log intensity, higher = more binding, comparable within an allelic series)"
TAACGACA,binding signal,[6],"8.33 upbm affinity estimate (log intensity, higher = more binding, comparable within an allelic series)"
CATTTTCC,binding signal,[6],"8.3 upbm affinity estimate (log intensity, higher = more binding, comparable within an allelic series)"
ATCTATTG,binding signal,[6],"8.32 upbm affinity estimate (log intensity, higher = more binding, comparable within an allelic series)"
ACTGTTAA,binding signal,[6],"8.56 upbm affinity estimate (log intensity, higher = more binding, comparable within an allelic series)"
TCATAACA,binding signal,[6],"8.35 upbm affinity estimate (log intensity, higher = more binding, comparable within an allelic series)"
GATTAATC,binding signal,[6],"10.2 upbm affinity estimate (log intensity, higher = more binding, comparable within an allelic series)"
same,binding signal,[9],"13.2 upbm affinity estimate (log intensity, higher = more binding, comparable within an allelic series)"
same,binding signal,[10],"13 upbm affinity estimate (log intensity, higher = more binding, comparable within an allelic series)"
same,binding signal,[11],"12.9 upbm affinity estimate (log intensity, higher = more binding, comparable within an allelic series)"
same,binding signal,[7],"12.9 upbm affinity estimate (log intensity, higher = more binding, comparable within an allelic series)"
CGAGCGCC,binding signal,[6],"7.01 upbm affinity estimate (log intensity, higher = more binding, comparable within an allelic series)"
same,binding signal,[12],"9.78 upbm affinity estimate (log intensity, higher = more binding, comparable within an allelic series)"
same,binding signal,[13],"9.82 upbm affinity estimate (log intensity, higher = more binding, comparable within an allelic series)"
same,binding signal,[14],"7.09 upbm affinity estimate (log intensity, higher = more binding, comparable within an allelic series)"
same,binding signal,[15],"9.8 upbm affinity estimate (log intensity, higher = more binding, comparable within an allelic series)"
same,binding signal,[16],"9.91 upbm affinity estimate (log intensity, higher = more binding, comparable within an allelic series)"
AATAACGC,binding signal,[6],"8.74 upbm affinity estimate (log intensity, higher = more binding, comparable within an allelic series)"
same,binding signal,[12],"10.2 upbm affinity estimate (log intensity, higher = more binding, comparable within an allelic series)"
same,binding signal,[15],"11.2 upbm affinity estimate (log intensity, higher = more binding, comparable within an allelic series)"
same,binding signal,[16],"10.4 upbm affinity estimate (log intensity, higher = more binding, comparable within an allelic series)"
GGGCAGAC,binding signal,[6],"7.12 upbm affinity estimate (log intensity, higher = more binding, comparable within an allelic series)"
same,binding signal,[17],"7.99 upbm affinity estimate (log intensity, higher = more binding, comparable within an allelic series)"
same,binding signal,[18],"8.2 upbm affinity estimate (log intensity, higher = more binding, comparable within an allelic series)"
same,binding signal,[19],"9.48 upbm affinity estimate (log intensity, higher = more binding, comparable within an allelic series)"
same,binding signal,[20],"8.13 upbm affinity estimate (log intensity, higher = more binding, comparable within an allelic series)"
same,binding signal,[21],"9.45 upbm affinity estimate (log intensity, higher = more binding, comparable within an allelic series)"
same,binding signal,[22],"9.48 upbm affinity estimate (log intensity, higher = more binding, comparable within an allelic series)"
same,binding signal,[14],"7.25 upbm affinity estimate (log intensity, higher = more binding, comparable within an allelic series)"
same,binding signal,[23],"9.22 upbm affinity estimate (log intensity, higher = more binding, comparable within an allelic series)"
same,binding signal,[24],"9.21 upbm affinity estimate (log intensity, higher = more binding, comparable within an allelic series)"
same,binding signal,[25],"9.33 upbm affinity estimate (log intensity, higher = more binding, comparable within an allelic series)"
